Measurements: PubChem BioAssay (Tox21)
Inconclusive results are not listed. Calls of active or inactive are those of the source. The call rests on the fitted dose curve; in most records, active means well fitted curve in the direction sought with a large enough effect in the repeat runs; inconclusive means weak or mixed curves; inactive means no such curve, though single readings can be large; an effect the other way counts as inactive or inconclusive.

System: not listed separately
Test: qHTS assay to identify aromatase inhibitors - cell viability counter screen (AID 743084);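 further: cells stimulated with testosterone during compound exposure; nearly all actives have a fitted effect of over 55% in size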
Conditions: MCF-7 aro ERE viability, CellTiter-Fluor, 24 h; series mostly up to 70.3 µM; activity change, negative = cytotoxicity: at the top concentration
On the % scale 0 is the no-effect control and ±100 the full control effect; potency means the concentration at half of the fitted maximal effect.

SMILES	activity change, negative = cytotoxicity	Potency
CC(C)N(C(=O)SC/C(Cl)=C/Cl)C(C)C	-20.6% [at 95 µM] (inactive)	–
CCCCN(CCCC)C(=S)S	-8.16% (inactive)	–
O=[N+]([O-])c1ccc(CCl)cc1	-0.188% (inactive)	–
Cc1ccc(C)c2ccccc12	-0.095% (inactive)	–
COC(=O)c1cc(Oc2ccc(Cl)cc2Cl)ccc1[N+](=O)[O-]	-0.891% (inactive)	–
CCOC(=O)CCN(SN(C)C(=O)Oc1cccc2c1OC(C)(C)C2)C(C)C	-26.1% (inactive)	–
CCCCc1ccccc1	-6.55% (inactive)	–
CC(C)Br	3.29% (inactive)	–
CCOP(=S)(OCC)Oc1cc(C)nc(N(CC)CC)n1	3.04% (inactive)	–
Clc1cc(Cl)c(-c2cc(Cl)c(Cl)cc2Cl)cc1Cl	1.59% (inactive)	–
CNC(=O)CSP(=O)(OC)OC	17.3% (inactive)	–
O=S(=O)(O)F	-6.87% [at 95 µM] (inactive)	–
CC(C)=CC1C(C(=O)OC(C#N)c2cccc(Oc3ccccc3)c2)C1(C)C (stereo not drawn)	1.95% (inactive)	–
COc1ccc2[nH]cc(CCN(C(C)C)C(C)C)c2c1	1.91% [at 95 µM] (inactive)	–
CCCCC/C=C\C/C=C\C/C=C\C/C=C\CCCC(=O)NCC(=O)O	-2.83% [at 8.47 µM] (inactive)	–
CC1(C)C(C=C(Cl)Cl)C1C(=O)OC(C#N)c1ccc(F)c(Oc2ccccc2)c1 (stereo not drawn)	-0.101% (inactive)	–
O=S1OCC2C(CO1)C1(Cl)C(Cl)=C(Cl)C2(Cl)C1(Cl)Cl (stereo not drawn)	–	48.6 µM (active)
CN(C)c1ccc(N)cc1	–	66.9 µM (active)
Cc1ccn2nc(S(=O)(=O)Nc3c(F)cccc3F)nc2n1	9.31% (inactive)	–
CC(C)(C)c1ccc(OP(=O)(Oc2ccccc2)Oc2ccccc2)cc1	-8.55% [at 95 µM] (inactive)	–

SMILES	activity change, negative = cytotoxicity	Potency
ClC1=C(Cl)[C@]2(Cl)[C@@H]3[C@H]4C[C@H]([C@@H]5O[C@H]45)[C@@H]3[C@@]1(Cl)C2(Cl)Cl	–	inactive
COC(=O)/C=C(\C)OP(=O)(OC)OC	4.22% (inactive)	–
ClC1(Cl)C2(Cl)C3(Cl)C4(Cl)C(Cl)(Cl)C5(Cl)C3(Cl)C1(Cl)C5(Cl)C24Cl (stereo not drawn)	8.73% (inactive)	–
Cc1cnc2c(C(=O)O)c(Cl)ccc2c1	8.49% (inactive)	–
CNC(=O)Oc1cc(C)cc(C(C)C)c1	1.73% (inactive)	–
N#Cc1ccc(N(CC(N)=O)CC(F)(F)F)cc1C(F)(F)F	2.34% (inactive)	–
Cc1c([N+](=O)[O-])c(C)c([N+](=O)[O-])c(C(C)(C)C)c1[N+](=O)[O-]	-8.08% (inactive)	–
Clc1ccc(C(c2ccc(Cl)cc2)C(Cl)Cl)cc1	-10.4% (inactive)	–
CC(C)C(Br)C(=O)NC(N)=O (stereo not drawn)	-2.74% (inactive)	–
CCCCC(CC)COC(=O)OOC(C)(C)C (stereo not drawn)	3.98% (inactive)	–
CCOC(=O)Cc1ccccc1	11.4% (inactive)	–
c1csc(-c2ccc(-c3cccs3)s2)c1	0.717% (inactive)	–
N#CSCc1ccccc1	-1.35% [at 95 µM] (inactive)	–
C[C@H]1[C@H](c2ccc(Cl)cc2)SC(=O)N1C(=O)NC1CCCCC1	-12.5% (inactive)	–
COc1c2c(cc3c1OCO3)CCN(C)C2	1.43% [at 32.5 µM] (inactive)	–
CNC(=O)/C=C(\C)OP(=O)(OC)OC	-0.28% (inactive)	–
CSC(C)(C)/C=N/O	8.18% (inactive)	–
CCCCC(CC)COC(=O)c1ccccc1C(=O)OCC(CC)CCCC (stereo not drawn)	24.9% (inactive)	–
NC(=O)C(Cl)Cl	9.89% (inactive)	–

Target: Aryl hydrocarbon receptor (Homo sapiens) (UniProt P35869)
Sequence (P35869 whole entry, looked up): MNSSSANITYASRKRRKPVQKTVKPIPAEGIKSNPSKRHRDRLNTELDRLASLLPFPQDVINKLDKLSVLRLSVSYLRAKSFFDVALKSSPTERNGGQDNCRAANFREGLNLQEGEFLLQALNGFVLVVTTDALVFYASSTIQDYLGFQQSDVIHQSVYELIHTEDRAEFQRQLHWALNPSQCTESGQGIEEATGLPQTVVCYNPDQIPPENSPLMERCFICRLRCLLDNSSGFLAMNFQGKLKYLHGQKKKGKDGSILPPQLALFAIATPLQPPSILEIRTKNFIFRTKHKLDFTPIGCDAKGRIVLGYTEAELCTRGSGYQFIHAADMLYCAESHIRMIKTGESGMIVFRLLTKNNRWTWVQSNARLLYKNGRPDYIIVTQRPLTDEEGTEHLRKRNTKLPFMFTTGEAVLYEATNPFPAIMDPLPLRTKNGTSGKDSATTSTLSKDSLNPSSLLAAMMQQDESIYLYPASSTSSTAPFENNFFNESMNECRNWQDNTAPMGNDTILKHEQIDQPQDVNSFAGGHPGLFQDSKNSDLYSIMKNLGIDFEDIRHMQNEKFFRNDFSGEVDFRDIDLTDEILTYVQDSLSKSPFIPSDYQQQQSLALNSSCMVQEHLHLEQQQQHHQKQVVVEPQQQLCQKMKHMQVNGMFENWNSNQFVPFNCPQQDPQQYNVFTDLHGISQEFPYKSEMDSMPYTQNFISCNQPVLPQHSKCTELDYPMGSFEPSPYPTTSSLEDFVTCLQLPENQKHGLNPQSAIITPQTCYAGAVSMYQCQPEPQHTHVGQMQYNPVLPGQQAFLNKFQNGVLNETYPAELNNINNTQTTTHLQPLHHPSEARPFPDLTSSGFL
Test: qHTS assay to identify small molecule that activate the aryl hydrocarbon receptor (AhR) signaling pathway (AID 743085); further: nearly all actives have a fitted effect of over 15% in size;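 on activation: HG2L7.5c1 human HepG2 liver cells with stably integrated DRE-driven firefly reporter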
Conditions: HepG2 AhR-luc (HG2L7.5c1), luciferase, 24 h; series mostly up to 70.3 µM; activation: at the top concentration
In short: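 Reporter assay in engineered HepG2 line HG2L7.5c1, whose plasmid carries twenty dioxin responsive elements upstream of firefly luciferase. Treatment lasted 24 h at 37C; ONE-Glo luminescence gauged induction.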

SMILES	activation	Potency
CC(C)N(C(=O)SC/C(Cl)=C/Cl)C(C)C	-2.22% [at 95 µM] (inactive)	–
CCCCN(CCCC)C(=S)S	-1.22% (inactive)	–
O=[N+]([O-])c1ccc(CCl)cc1	1.26% (inactive)	–
Cc1ccc(C)c2ccccc12	-0.214% (inactive)	–
COC(=O)c1cc(Oc2ccc(Cl)cc2Cl)ccc1[N+](=O)[O-]	6.68% (inactive)	–
CCOC(=O)CCN(SN(C)C(=O)Oc1cccc2c1OC(C)(C)C2)C(C)C	3.46% (inactive)	–
CCCCc1ccccc1	-0.0193% (inactive)	–
CC(C)Br	1.81% (inactive)	–
CCOP(=S)(OCC)Oc1cc(C)nc(N(CC)CC)n1	–	2.73 µM (active)
Clc1cc(Cl)c(-c2cc(Cl)c(Cl)cc2Cl)cc1Cl	-0.0349% (inactive)	–
CNC(=O)CSP(=O)(OC)OC	0.0053% (inactive)	–
O=S(=O)(O)F	3.68% [at 95 µM] (inactive)	–
CC(C)=CC1C(C(=O)OC(C#N)c2cccc(Oc3ccccc3)c2)C1(C)C (stereo not drawn)	7.46% (inactive)	–
COc1ccc2[nH]cc(CCN(C(C)C)C(C)C)c2c1	–	22.2 µM (active)
CCCCC/C=C\C/C=C\C/C=C\C/C=C\CCCC(=O)NCC(=O)O	-2.57% [at 8.47 µM] (inactive)	–
CC1(C)C(C=C(Cl)Cl)C1C(=O)OC(C#N)c1ccc(F)c(Oc2ccccc2)c1 (stereo not drawn)	4.28% (inactive)	–
O=S1OCC2C(CO1)C1(Cl)C(Cl)=C(Cl)C2(Cl)C1(Cl)Cl (stereo not drawn)	–	inactive
CN(C)c1ccc(N)cc1	–	18.9 µM (active)
Cc1ccn2nc(S(=O)(=O)Nc3c(F)cccc3F)nc2n1	-0.489% (inactive)	–
CC(C)(C)c1ccc(OP(=O)(Oc2ccccc2)Oc2ccccc2)cc1	8.25% [at 95 µM] (inactive)	–

SMILES	activation	Potency
ClC1=C(Cl)[C@]2(Cl)[C@@H]3[C@H]4C[C@H]([C@@H]5O[C@H]45)[C@@H]3[C@@]1(Cl)C2(Cl)Cl	–	inactive
COC(=O)/C=C(\C)OP(=O)(OC)OC	-0.454% (inactive)	–
ClC1(Cl)C2(Cl)C3(Cl)C4(Cl)C(Cl)(Cl)C5(Cl)C3(Cl)C1(Cl)C5(Cl)C24Cl (stereo not drawn)	-0.555% (inactive)	–
Cc1cnc2c(C(=O)O)c(Cl)ccc2c1	5.15% (inactive)	–
CNC(=O)Oc1cc(C)cc(C(C)C)c1	4.07% (inactive)	–
N#Cc1ccc(N(CC(N)=O)CC(F)(F)F)cc1C(F)(F)F	-0.0299% (inactive)	–
Cc1c([N+](=O)[O-])c(C)c([N+](=O)[O-])c(C(C)(C)C)c1[N+](=O)[O-]	-0.77% (inactive)	–
Clc1ccc(C(c2ccc(Cl)cc2)C(Cl)Cl)cc1	-0.545% (inactive)	–
CC(C)C(Br)C(=O)NC(N)=O (stereo not drawn)	-2.16% (inactive)	–
CCCCC(CC)COC(=O)OOC(C)(C)C (stereo not drawn)	-1.06% (inactive)	–
CCOC(=O)Cc1ccccc1	-0.171% (inactive)	–
c1csc(-c2ccc(-c3cccs3)s2)c1	–	24.3 µM (active)
N#CSCc1ccccc1	-2% [at 95 µM] (inactive)	–
C[C@H]1[C@H](c2ccc(Cl)cc2)SC(=O)N1C(=O)NC1CCCCC1	0.95% (inactive)	–
COc1c2c(cc3c1OCO3)CCN(C)C2	0.462% [at 32.5 µM] (inactive)	–
CNC(=O)/C=C(\C)OP(=O)(OC)OC	2.03% (inactive)	–
CSC(C)(C)/C=N/O	1.29% (inactive)	–
CCCCC(CC)COC(=O)c1ccccc1C(=O)OCC(CC)CCCC (stereo not drawn)	-2.99% (inactive)	–
NC(=O)C(Cl)Cl	0.373% (inactive)	–
